# In paper PMC7862700, “An all-to-all approach to the identification of sequence-specific readers for epigenetic DNA modifications on cytosine”:
# Key:
# Assay in all cases: DAPPL (digital affinity profiling via proximity ligation, sequencing); 10 mM Tris-HCl pH 7.5, 50 mM NaCl, 1 mM DTT, 4% glycerol, room temperature, 30 min; GST-TFs on glutathione beads, 16-mer random dsDNA library, 0.1% formaldehyde crosslink after washing; high values mean tight binding
# [1] = biological target: T1, FEV (Homo sapiens, UniProt Q99581 1-238); conditions: protein: recombinant; tags: N-terminal GST; dsDNA, one strand shown
# T1 sequence: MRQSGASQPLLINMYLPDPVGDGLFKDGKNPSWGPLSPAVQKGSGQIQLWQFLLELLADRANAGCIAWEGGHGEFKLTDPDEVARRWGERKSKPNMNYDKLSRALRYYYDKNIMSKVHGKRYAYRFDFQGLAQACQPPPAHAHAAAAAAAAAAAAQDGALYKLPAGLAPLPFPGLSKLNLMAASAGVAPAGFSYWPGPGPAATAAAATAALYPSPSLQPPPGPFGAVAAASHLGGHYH
# Method in brief: (§1)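 Beads coated with glutathione captured GST-fused human transcription factors that had been expressed in yeast, and the factors were then given DNA barcodes and pooled with a tag-only sample. The pools were incubated with 200 nmole of a random double-stranded 16-mer DNA library in Tris/NaCl/DTT/glycerol buffer for 30 min at room temperature, washed, crosslinked with 0.1% formaldehyde and proximity-ligated with BsaI/T4 ligase at 37 °C for 1 h. PCR amplification and Illumina NextSeq500 sequencing came last. Binding signal is each hexamer's read frequency for a factor divided by its frequency for the tag-only sample.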
# [2] = biological target: ETV5 (Homo sapiens, UniProt P41161 1-510); conditions: protein: recombinant; tags: N-terminal GST; dsDNA, one strand shown
# Method in brief: as §1
# [3] = biological target: HSF1 (Homo sapiens, UniProt Q00613 1-529); conditions: protein: recombinant; tags: N-terminal GST; chain copies: 3; dsDNA, one strand shown
# Method in brief: as §1
# [4] = biological target: T2, SPIC (Homo sapiens, UniProt Q8N5J4 1-248); conditions: protein: recombinant; tags: N-terminal GST; dsDNA, one strand shown
# T2 sequence: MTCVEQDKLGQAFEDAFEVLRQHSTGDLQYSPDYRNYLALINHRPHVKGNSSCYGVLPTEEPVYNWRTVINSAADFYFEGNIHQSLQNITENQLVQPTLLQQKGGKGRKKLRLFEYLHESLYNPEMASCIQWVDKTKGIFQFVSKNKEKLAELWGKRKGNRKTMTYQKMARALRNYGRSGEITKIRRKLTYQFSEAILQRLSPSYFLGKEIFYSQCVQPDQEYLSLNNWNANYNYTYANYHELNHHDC
# Method in brief: as §1
# [5] = biological target: ELF4 (Homo sapiens, UniProt Q99607 1-663); conditions: protein: recombinant; tags: N-terminal GST; dsDNA, one strand shown
# Method in brief: as §1
# [6] = biological target: T3, ELK4 (Homo sapiens, UniProt P28324-2 1-405); conditions: protein: recombinant; tags: N-terminal GST; dsDNA, one strand shown
# T3 sequence: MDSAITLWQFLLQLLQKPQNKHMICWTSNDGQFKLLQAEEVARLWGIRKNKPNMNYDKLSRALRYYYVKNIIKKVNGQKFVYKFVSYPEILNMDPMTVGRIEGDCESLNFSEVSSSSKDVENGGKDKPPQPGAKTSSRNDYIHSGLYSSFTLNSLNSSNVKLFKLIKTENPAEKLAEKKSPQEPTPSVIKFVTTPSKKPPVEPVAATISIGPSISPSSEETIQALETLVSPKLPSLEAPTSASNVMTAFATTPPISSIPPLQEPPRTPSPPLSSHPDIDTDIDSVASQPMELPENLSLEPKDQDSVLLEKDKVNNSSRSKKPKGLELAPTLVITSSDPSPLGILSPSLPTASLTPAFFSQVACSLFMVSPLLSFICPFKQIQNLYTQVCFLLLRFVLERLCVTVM
# Method in brief: as §1
# [7] = biological target: T4, ETV2 (Homo sapiens, UniProt O00321 1-342); conditions: protein: recombinant; tags: N-terminal GST; dsDNA, one strand shown
# T4 sequence: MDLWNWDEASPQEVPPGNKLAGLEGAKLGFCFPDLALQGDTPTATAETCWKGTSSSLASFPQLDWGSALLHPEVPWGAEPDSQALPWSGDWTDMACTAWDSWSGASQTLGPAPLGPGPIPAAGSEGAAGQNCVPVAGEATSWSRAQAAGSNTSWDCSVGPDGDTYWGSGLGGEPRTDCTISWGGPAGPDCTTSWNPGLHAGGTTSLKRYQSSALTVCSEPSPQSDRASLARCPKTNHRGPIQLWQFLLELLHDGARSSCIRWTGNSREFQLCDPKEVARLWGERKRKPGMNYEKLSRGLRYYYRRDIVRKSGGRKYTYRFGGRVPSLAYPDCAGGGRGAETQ
# Method in brief: as §1
# [8] = biological target: T5, ELF3 (Homo sapiens, UniProt P78545 1-371); conditions: protein: recombinant; tags: N-terminal GST; dsDNA, one strand shown
# T5 sequence: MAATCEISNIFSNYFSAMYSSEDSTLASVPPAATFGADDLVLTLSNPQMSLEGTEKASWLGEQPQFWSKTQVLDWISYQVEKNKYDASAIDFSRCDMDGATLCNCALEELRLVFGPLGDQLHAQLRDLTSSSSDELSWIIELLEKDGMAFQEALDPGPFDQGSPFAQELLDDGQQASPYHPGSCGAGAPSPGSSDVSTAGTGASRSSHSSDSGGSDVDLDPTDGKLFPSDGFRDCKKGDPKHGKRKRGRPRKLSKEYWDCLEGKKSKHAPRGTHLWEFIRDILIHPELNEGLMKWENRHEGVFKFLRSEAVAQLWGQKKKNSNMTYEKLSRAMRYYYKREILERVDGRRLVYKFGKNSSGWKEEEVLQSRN
# Method in brief: as §1
# [9] = biological target: CRX (Homo sapiens, UniProt O43186 1-299); conditions: protein: recombinant; tags: N-terminal GST; dsDNA, one strand shown
# Method in brief: as §1
# [10] = biological target: ETV1 (Homo sapiens, UniProt P50549 1-477); conditions: protein: recombinant; tags: N-terminal GST; dsDNA, one strand shown
# Method in brief: as §1
# [11] = biological target: T6, ERF (Homo sapiens, UniProt P50548 1-548); conditions: protein: recombinant; tags: N-terminal GST; dsDNA, one strand shown
# T6 sequence: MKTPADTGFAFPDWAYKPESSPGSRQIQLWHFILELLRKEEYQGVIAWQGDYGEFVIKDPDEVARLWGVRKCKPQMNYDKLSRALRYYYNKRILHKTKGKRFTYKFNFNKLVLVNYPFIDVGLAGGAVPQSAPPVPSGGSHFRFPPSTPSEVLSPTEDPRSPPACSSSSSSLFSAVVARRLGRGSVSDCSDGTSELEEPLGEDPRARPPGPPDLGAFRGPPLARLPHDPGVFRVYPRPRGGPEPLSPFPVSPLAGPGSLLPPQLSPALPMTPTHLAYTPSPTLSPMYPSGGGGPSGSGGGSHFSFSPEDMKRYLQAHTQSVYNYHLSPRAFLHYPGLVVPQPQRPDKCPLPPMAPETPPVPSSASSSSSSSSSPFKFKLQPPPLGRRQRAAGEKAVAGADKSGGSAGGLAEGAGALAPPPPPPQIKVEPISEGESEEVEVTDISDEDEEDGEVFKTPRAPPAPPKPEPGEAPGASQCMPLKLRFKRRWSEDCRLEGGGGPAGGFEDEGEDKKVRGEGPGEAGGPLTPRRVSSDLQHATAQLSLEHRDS
# Method in brief: as §1
# [12] = biological target: T7, ETV3L (Homo sapiens, UniProt Q6ZN32 1-361); conditions: protein: recombinant; tags: N-terminal GST; dsDNA, one strand shown
# T7 sequence: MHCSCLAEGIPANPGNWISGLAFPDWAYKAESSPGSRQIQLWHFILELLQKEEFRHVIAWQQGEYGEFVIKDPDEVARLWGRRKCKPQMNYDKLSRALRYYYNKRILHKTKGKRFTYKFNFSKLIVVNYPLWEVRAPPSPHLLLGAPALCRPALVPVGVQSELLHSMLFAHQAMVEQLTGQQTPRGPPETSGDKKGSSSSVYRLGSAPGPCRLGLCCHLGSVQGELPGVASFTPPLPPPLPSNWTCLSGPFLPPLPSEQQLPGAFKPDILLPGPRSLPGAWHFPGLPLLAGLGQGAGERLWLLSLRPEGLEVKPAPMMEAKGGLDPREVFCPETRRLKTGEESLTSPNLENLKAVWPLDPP
# Method in brief: as §1
# [13] = biological target: T8, ETS2 (Homo sapiens, UniProt P15036 1-469); conditions: protein: recombinant; tags: N-terminal GST; dsDNA, one strand shown
# T8 sequence: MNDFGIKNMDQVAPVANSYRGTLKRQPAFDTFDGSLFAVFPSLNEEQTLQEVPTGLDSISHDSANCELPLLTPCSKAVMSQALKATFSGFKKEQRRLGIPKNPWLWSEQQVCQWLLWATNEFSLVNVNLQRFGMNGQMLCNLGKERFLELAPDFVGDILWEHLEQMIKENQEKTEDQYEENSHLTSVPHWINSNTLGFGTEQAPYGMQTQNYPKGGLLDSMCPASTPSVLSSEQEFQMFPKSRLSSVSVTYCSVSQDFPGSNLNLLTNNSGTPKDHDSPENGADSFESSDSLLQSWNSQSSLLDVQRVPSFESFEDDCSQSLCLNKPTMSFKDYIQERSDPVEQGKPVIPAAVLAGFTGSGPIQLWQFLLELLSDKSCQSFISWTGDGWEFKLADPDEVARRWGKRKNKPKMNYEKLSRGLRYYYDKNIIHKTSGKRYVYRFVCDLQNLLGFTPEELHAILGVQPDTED
# Method in brief: as §1
# [14] = biological target: T9, SPDEF (Homo sapiens, UniProt O95238 1-335); conditions: protein: recombinant; tags: N-terminal GST; dsDNA, one strand shown
# T9 sequence: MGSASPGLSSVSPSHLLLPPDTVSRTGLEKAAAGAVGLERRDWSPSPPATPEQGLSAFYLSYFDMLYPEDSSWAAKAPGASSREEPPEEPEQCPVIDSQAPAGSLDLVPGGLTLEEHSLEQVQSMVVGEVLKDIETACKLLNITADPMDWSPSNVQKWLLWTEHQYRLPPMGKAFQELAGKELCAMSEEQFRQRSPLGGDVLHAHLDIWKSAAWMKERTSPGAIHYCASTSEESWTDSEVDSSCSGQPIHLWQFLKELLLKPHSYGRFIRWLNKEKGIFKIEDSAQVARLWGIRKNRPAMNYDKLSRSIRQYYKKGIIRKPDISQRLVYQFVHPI
# Method in brief: as §1
# [15] = biological target: T10, ETV7 (Homo sapiens, UniProt Q9Y603 1-341); conditions: protein: recombinant; tags: N-terminal GST; dsDNA, one strand shown
# T10 sequence: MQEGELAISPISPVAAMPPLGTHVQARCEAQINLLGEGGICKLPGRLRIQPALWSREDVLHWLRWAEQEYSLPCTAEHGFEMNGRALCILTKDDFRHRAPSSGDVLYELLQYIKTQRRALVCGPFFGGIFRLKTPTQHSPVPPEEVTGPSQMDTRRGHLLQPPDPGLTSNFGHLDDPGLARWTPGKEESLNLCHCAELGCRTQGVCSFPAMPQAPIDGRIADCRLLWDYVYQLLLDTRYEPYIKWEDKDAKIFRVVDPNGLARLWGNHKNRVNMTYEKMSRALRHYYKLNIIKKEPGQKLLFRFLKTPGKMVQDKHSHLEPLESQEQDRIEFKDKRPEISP
# Method in brief: as §1
# [16] = biological target: T11, ELF5 (Homo sapiens, UniProt Q9UKW6-2 1-255); conditions: protein: recombinant; tags: N-terminal GST; dsDNA, one strand shown
# T11 sequence: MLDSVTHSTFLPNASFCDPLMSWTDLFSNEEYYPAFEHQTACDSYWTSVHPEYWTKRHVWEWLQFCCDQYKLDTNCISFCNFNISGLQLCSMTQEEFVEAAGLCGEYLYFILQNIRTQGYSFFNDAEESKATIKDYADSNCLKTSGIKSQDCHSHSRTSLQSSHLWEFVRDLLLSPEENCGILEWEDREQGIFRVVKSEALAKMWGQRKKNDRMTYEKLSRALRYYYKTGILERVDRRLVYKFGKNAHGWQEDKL
# Method in brief: as §1
# [17] = biological target: T12, ETV3 (Homo sapiens, UniProt P41162-2 1-143); conditions: protein: recombinant; tags: N-terminal GST; dsDNA, one strand shown
# T12 sequence: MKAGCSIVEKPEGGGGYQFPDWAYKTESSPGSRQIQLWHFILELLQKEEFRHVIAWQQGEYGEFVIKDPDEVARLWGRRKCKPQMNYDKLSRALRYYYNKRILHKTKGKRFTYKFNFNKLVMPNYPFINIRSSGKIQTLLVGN
# Method in brief: as §1
# [18] = biological target: ETV6 (Homo sapiens, UniProt P41212 1-452); conditions: protein: recombinant; tags: N-terminal GST; dsDNA, one strand shown
# Method in brief: as §1
# Chain of HSF1 (Q00613 whole entry): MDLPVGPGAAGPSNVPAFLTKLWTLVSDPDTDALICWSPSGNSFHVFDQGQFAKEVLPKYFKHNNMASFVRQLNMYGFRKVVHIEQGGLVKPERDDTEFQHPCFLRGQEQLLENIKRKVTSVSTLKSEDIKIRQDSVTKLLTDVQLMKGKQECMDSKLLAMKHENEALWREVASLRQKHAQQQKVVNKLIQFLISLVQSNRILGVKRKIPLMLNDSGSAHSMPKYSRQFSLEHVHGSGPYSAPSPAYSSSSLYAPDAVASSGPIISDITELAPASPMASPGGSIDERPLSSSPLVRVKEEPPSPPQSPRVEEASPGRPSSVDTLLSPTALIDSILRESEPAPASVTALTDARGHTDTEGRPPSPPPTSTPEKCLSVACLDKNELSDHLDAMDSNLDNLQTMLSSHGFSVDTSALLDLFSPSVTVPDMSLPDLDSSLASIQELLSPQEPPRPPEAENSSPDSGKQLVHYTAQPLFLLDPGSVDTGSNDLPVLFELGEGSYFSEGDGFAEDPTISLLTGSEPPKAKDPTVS
# Chain of CRX (O43186 whole entry): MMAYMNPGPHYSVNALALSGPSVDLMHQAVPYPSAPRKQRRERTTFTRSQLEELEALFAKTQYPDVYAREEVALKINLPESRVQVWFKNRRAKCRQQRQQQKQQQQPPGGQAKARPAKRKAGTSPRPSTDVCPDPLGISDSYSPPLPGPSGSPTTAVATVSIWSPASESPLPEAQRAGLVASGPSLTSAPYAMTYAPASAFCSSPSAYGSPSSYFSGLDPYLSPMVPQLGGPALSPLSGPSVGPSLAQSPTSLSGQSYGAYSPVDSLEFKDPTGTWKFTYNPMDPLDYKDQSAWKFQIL
# Chain of ETV1 (P50549 whole entry): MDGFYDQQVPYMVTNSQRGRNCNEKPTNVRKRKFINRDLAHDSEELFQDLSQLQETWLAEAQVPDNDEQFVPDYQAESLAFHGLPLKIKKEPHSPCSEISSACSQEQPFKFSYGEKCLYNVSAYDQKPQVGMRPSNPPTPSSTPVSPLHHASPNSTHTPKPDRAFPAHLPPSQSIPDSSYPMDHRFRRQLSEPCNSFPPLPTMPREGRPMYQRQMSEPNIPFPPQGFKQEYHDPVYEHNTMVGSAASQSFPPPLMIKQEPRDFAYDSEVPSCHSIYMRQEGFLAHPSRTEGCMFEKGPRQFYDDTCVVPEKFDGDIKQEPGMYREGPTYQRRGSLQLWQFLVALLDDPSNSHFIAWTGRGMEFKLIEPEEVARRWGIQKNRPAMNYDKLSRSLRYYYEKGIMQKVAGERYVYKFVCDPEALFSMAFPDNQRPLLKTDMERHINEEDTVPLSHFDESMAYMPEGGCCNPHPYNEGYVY
# Chain of ETV6 (P41212 whole entry): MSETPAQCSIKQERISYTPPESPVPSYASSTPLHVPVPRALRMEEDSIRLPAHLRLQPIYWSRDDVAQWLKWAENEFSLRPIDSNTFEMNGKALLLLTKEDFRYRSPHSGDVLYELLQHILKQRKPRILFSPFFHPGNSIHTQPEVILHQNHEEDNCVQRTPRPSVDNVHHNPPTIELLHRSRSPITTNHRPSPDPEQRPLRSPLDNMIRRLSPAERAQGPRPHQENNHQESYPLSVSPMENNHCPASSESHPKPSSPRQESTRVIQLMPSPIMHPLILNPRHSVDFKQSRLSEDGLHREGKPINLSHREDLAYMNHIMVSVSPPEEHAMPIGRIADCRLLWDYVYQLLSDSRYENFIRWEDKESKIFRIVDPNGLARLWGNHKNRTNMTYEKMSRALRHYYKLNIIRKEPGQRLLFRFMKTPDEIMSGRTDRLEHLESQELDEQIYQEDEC
# Chain of ELF4 (Q99607 whole entry): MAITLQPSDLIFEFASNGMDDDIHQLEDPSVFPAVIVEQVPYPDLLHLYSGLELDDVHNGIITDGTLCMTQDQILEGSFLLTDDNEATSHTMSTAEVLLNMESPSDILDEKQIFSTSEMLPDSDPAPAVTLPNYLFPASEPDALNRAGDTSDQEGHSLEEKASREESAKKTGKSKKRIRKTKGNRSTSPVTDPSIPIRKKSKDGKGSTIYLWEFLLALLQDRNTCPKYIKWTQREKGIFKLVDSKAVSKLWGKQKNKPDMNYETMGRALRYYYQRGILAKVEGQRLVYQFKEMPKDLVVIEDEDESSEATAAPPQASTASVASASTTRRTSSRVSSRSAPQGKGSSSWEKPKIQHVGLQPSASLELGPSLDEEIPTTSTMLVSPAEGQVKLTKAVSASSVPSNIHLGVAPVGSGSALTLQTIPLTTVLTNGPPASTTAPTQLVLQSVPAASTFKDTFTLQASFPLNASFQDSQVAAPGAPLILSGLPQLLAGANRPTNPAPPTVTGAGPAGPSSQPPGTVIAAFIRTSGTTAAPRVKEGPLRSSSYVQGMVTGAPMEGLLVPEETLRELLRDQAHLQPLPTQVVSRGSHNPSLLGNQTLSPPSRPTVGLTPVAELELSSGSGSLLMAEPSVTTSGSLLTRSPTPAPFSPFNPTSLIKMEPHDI
# Chain of ETV5 (P41161 whole entry): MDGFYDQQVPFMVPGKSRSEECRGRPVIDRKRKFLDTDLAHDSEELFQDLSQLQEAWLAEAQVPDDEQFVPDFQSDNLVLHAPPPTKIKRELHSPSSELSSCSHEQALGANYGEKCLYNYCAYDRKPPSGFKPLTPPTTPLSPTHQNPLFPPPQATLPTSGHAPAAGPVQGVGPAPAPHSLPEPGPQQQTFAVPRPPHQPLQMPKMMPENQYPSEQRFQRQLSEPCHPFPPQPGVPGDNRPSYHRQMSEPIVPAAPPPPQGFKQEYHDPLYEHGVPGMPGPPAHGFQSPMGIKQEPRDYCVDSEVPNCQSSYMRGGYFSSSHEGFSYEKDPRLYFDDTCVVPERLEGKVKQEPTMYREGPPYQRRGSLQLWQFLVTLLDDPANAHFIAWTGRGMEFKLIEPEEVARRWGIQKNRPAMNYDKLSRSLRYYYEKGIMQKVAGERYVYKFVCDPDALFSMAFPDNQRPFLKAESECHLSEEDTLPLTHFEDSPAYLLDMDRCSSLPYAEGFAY
sequence,measurement,setting,value
ATTCGC,binding signal,[1],"1.24 fold enrichment (6-mer frequency, TF over GST control)"
same,binding signal,[2],"1.13 fold enrichment (6-mer frequency, TF over GST control)"
same,binding signal,[3],"1.47 fold enrichment (6-mer frequency, TF over GST control)"
same,binding signal,[4],"1.39 fold enrichment (6-mer frequency, TF over GST control)"
same,binding signal,[5],"1.11 fold enrichment (6-mer frequency, TF over GST control)"
same,binding signal,[6],"1.1 fold enrichment (6-mer frequency, TF over GST control)"
same,binding signal,[7],"1.29 fold enrichment (6-mer frequency, TF over GST control)"
same,binding signal,[8],"1.27 fold enrichment (6-mer frequency, TF over GST control)"
same,binding signal,[9],"1.26 fold enrichment (6-mer frequency, TF over GST control)"
same,binding signal,[10],"1.11 fold enrichment (6-mer frequency, TF over GST control)"
same,binding signal,[11],"1.24 fold enrichment (6-mer frequency, TF over GST control)"
same,binding signal,[12],"1.23 fold enrichment (6-mer frequency, TF over GST control)"
same,binding signal,[13],"1.15 fold enrichment (6-mer frequency, TF over GST control)"
same,binding signal,[14],"1.26 fold enrichment (6-mer frequency, TF over GST control)"
same,binding signal,[15],"1.12 fold enrichment (6-mer frequency, TF over GST control)"
same,binding signal,[16],"1.18 fold enrichment (6-mer frequency, TF over GST control)"
same,binding signal,[17],"1.23 fold enrichment (6-mer frequency, TF over GST control)"
same,binding signal,[18],"1.25 fold enrichment (6-mer frequency, TF over GST control)"
